38 molecules from PubChem BioAssay (NCI) can be followed below.

This is part of a sample that, as a whole, favours compounds with a hit. Of some 83,000 tested, about 20% had one in any assay.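 Cells were grown in 96-well plates and exposed to the test compound at a single concentration for 48 hours; results are reported as percent growth, with values below 10 considered active.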 Active and inactive are the calls of the source.

This test has as its system UACC-257 melanoma. In words: NCI-60 one-dose screen, 48 h (100 = growth as untreated, 0 = no growth, -100 = all killed). The settings on record: 10 µM unless noted.
In the case of `Cc1ccc(Cl)cc1NC(=O)c1cc2ccccc2cc1O`, the growth was -7.13% (active). For the molecule `COc1ccc(NC(=O)CSc2nc(C)c(C(C)=O)n2-c2ccc([N+](=O)[O-])cc2)cc1`, the growth was 98.4% (inactive). Then `O=C(NC(Cc1nnc2n(Cc3ccccc3)c(=O)c3c4c(sc3n12)CCCC4)c1ccc(Cl)cc1)c1ccccc1` (stereo not drawn), with 105% (inactive); and `COc1cc(C2CC(=O)Nc3c2c(C)nn3-c2nc3ccccc3[nH]2)c(OC)c(OC)c1OC` (stereo not drawn), with 60.6% (inactive); and `Cn1c(-c2c(N)n(Cc3ccc(C(F)(F)F)cc3)c3nc(C#N)c(C#N)nc23)nc2ccccc21`, with 6.78% (active). To `N#Cc1c(-c2ccccc2)cc(-c2ccc(Nc3nc(Nc4ccc(F)cc4)nc(Nc4ccc(F)cc4)n3)cc2)nc1N` belongs 104% (inactive); to `Cc1c(O)cc(-c2cnc(N/N=C\c3ccc(Cl)cc3)s2)c(O)c1C`, 91.2% (inactive); to `COc1ccc2c(c1)O/C(=C\c1cccc(OCC(=O)Nc3nc4ccccc4s3)c1)C2=O`, 106% (inactive). For the molecule `Cn1c2c(c3ccc(Cl)c(Cl)c31)C(C#N)C1(CCNCC1)NC2=O` (stereo not drawn), the growth was 39.9% (inactive). For `COc1ccc(C2=NN(C(=O)c3cc(OC)c(OC)c(OC)c3)C(c3ccc(Cl)cc3)C2)cc1OC` (stereo not drawn), the growth was 54.5% (inactive). Turning to `CCN(CC)CCN1CC(O)=C(c2nc(-c3ccc(Cl)cc3)cs2)C1=N`, the growth was -38.4% (active).

For the molecule `C=C(C)[C@@H]1CC=C2c3sc(-c4ccc(C)cc4)nc3C[C@@H](C)[C@]2(C)C1`, the growth was 105% (inactive). Take `COC(=O)c1c2c(c[n+]([O-])c1C)C(=O)C=CC2=O`: the growth is -35.1% (active).

In the case of `COc1ccc(NC(=O)CSc2nnc(-c3cc(-c4ccccc4)nc4ccccc34)n2-c2ccccc2)cc1`, the growth was 99.2% (inactive). As for `COc1cc(C2CC(=O)Nc3c2c(C)nn3-c2nc3ccccc3[nH]2)cc2c1OCC(=O)N2` (stereo not drawn), the growth was 69.6% (inactive). Take `Cc1cc(Cl)nc(NCc2cc(Nc3ccnc4cc(Cl)ccc34)ccc2F)n1`: the growth is 64.2% (inactive). Then `COc1ccc2c(c1)[nH]c(=O)c1c3cccnc3cn21`, with 64.5% (inactive); and `Cc1ccc(Cc2cnc(NC(=O)c3ccc4noc(-c5ccccc5)c4c3)s2)cc1`, with 99.3% (inactive); and `CC1=CN2C(=O)C3C4=C(CCCC4)SC3N=C2CN1c1c(C)cccc1C` (stereo not drawn), with 99.4% (inactive).

With `Cc1ccc2[nH]c(=O)c3c(c2c1)OC(N)=C(C#N)C31c2cc(Br)ccc2-c2ccc(Br)cc21`, the growth was 76.8% (inactive). `CS(=O)(=O)c1ccc(Nc2nc(N[C@H]3CCCC[C@H]3N)nc3cc[nH]c(=O)c23)cc1`: the growth was -5.02% (active). With `O=C(NCCCNc1cc(-c2cn(-c3ccccc3)nc2-c2cccc(O)c2)ccn1)c1cccc(O)c1`, the growth was 58.4% (inactive). With `COc1ccc(C(=O)COc2ccc(/C=C3\Oc4ccccc4C3=O)cc2)cc1`, the growth was 97.8% (inactive). To `Cc1ccc(C2SCC(=O)N2Cc2ccccc2)cc1` (stereo not drawn) belongs 97.7% (inactive). In the case of `Cc1cccc(Cc2cnc(NC(=O)/C=C/c3ccco3)s2)c1`, the growth was 41.3% (inactive). As to `CN(C)CCNc1nc2ccccc2c2c1c1c(n2Cc2ccccc2)-c2ccccc2C1=O`, the growth was -85.3% (active). To `Cc1occc1-c1n[nH]c(=S)n1N1C(=O)CSC1=S` belongs 109% (inactive). `Cc1cccc(NC(=O)CSc2nc3ccccc3[nH]2)c1`: the growth was 111% (inactive). For the molecule `Cc1ccccc1NC(=O)N/C(N)=N/c1nc(C)c(C)s1`, the growth is 67.8% (inactive). Turning to `NNC(=O)c1nc(N)n(-c2ccc(S(N)(=O)=O)cc2)n1`, the growth was 97.2% (inactive).

With `COc1cc(CCC[P+](c2ccccc2)(c2ccccc2)c2ccccc2)cc2c1OCO2`, the growth is 17.4% (inactive). To `O=C1/C(=C2/C=Nc3ccccc32)N(O)c2ccccc21` belongs 45% (inactive); to `COc1ccccc1N1C(=O)/C(=C/C2=Cc3ccccc3OC2)SC1=S`, 100% (inactive). On to `C=CCn1c(C)nc2cc(Nc3nc(Cl)nc4ccccc34)ccc21`, for which the growth is 102% (inactive). Take `COc1cc(/C=C/C(=O)c2c(C)nc3ccccc3c2C)ccc1OCCCN1CCN(C(=O)c2ccco2)CC1`: the growth is 62.4% (inactive). For the molecule `Cn1cc(-c2csc(-c3ccccc3)n2)c2cccnc21`, the growth is -27.7% [100 µM] (active). Then `N=C(N)c1ccc(-c2ccc(-c3cncc4ccccc34)s2)s1`, with 123% (inactive); and `CC(C)CC(NC(=O)CN(Cc1ccccc1)S(C)(=O)=O)C(=O)O` (stereo not drawn), with 103% (inactive).
